Screens deposited in PubChem BioAssay by National Center for Advancing Translational Sciences (NCATS).
An excerpt weighted towards active compounds, which were near 18% of everything screened.
TGFb SMAD3 inh: qHTS for Inhibitors of TGF-b; HepG2 CAGA-GFP TGF-b/SMAD3 reporter, GFP fluorescence, 18 h; TGF-beta stimulated, 500 pg/mL final; Potency, µM (highest dose often 46.1 µM), inactives show at the highest dose activity, negative = inhibition, usual class: inhibitors; 410,000 compounds, 1.2% hits; AID 588855, 2011; further: potency means the concentration at half of the fitted maximal effect; on the % scale 0 is the no-effect control and ±100 the full control effect; nearly all actives have a fitted effect of over 65% in size
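GFP signal (ex488/em500-530) from TGF-beta-stimulated HEPG2 CAGA-GFP cells, 500 pg/mL final, 18 h at 37 degrees C in DMEM plus 1% FBS, normalized to unstimulated and DMSO-stimulated controls.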
TDP1 block: qHTS Assay for Inhibitors of Tyrosyl-DNA Phosphodiesterase (TDP1) | Tyrosyl-DNA phosphodiesterase 1 (Homo sapiens), Q9NUW8 | recombinant TDP1, AlphaScreen DNA substrate cleavage | Potency, µM (top dose mostly 130 µM), inactives show at the highest dose activity change, negative = inhibition, hits mostly inhibitors | 350,000 compounds, 0.28% hits; further: potency means the concentration at half of the fitted maximal effect; on the % scale 0 is the no-effect control and ±100 the full control effect; nearly all actives have a fitted effect of over 40% in size
Target sequence (Q9NUW8 whole entry, looked up): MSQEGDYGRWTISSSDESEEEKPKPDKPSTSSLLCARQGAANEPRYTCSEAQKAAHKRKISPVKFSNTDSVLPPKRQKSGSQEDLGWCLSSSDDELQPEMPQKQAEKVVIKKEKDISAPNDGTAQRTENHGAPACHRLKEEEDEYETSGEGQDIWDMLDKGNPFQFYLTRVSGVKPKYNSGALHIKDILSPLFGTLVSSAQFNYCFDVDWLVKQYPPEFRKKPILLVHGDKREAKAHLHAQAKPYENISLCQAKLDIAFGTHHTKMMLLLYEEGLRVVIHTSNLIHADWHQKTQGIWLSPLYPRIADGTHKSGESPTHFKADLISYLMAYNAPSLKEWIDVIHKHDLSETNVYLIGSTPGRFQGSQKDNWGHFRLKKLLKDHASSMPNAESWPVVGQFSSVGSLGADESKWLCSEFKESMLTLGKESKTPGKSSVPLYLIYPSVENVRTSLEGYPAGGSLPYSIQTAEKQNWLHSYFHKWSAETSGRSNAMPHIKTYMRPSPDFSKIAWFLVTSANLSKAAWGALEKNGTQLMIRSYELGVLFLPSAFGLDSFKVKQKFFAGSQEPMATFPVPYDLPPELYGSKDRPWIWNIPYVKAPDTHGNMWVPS
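Recombinant E. coli-expressed Tdp1 (1 nM) preincubated with compound 15 min at RT, then 5'-biotin/3'-phosphotyrosine-FITC DNA substrate (15 nM) added for 5 min. AlphaScreen beads (10 ug/ml) added, 10 min RT; tyrosine-FITC cleavage read as signal loss.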
IL1B secr inh: qHTS for Inhibitors of Inflammasome Signaling: IL-1-beta AlphaLISA Primary Screen | 360,000 compounds, 4.7% hits | THP-1 LPS/ATP IL-1B secretion, AlphaLISA, 16 h; stronger effect = lower value | activity change, % at 57.5 µM; in the data active means activity change below about -50%; inconclusive means mostly about -30% to -49%; further: on the % scale 0 is the no-effect control and ±100 the full control effect
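THP-1 cells pretreated 1 hr with compounds (up to 57.5 uM final), then stimulated with LPS (250 ng/mL final) plus ATP (1.25 mM final); secreted IL-1B measured by AlphaLISA after 16 hr, decreased signal indicating inhibition.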
TDP1 cell noCPT: qHTS for Inhibitors of human tyrosyl-DNA phosphodiesterase 1 (TDP1): qHTS in cells in absence of CPT; DT40 Tdp1-/- hTDP1 cells, no CPT, ATP luminescence, 48 h; Potency, µM (highest dose often 46.2 µM), inactives show top-dose activity change, negative = growth inhibition, hits mostly inhibitors; 420,000 compounds, 15% hits; further: potency means the concentration at half of the fitted maximal effect; on the % scale 0 is the no-effect control and ±100 the full control effect; nearly all actives have a fitted effect of over 55% in size
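Chicken DT40 Tdp1-/- cells stably complemented with human TDP1 were seeded at 400 cells/well with DMSO in place of 20 nM camptothecin. After compound pinning, cells grew at least 48 hr at 37 °C; viability read by CellTiter-Glo luminescence.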
HepG2 tox: qHTS for Inhibitors of TGF-b: Cytotox Counterscreen | HepG2 CAGA-GFP viability, ATP luminescence, 18 h | Potency, µM (highest dose often 46.1 µM), inactives show at the top dose activity change, negative = cytotoxicity, hits mostly cytotoxic | 410,000 compounds, 0.76% hits | AID 588856, 2011; further: potency means the concentration at half of the fitted maximal effect
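HepG2 CAGA-GFP cells (1000/well, DMEM with 1% FBS) received compound, then TGF-beta at 500 pg/mL final, and were incubated 18 hours at 37 degrees C. Viability was read by CellTiter-Glo luminescence. Media-only wells were set as complete cell-killing and DMSO as no toxicity.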
DT40 TDP1 CPT: qHTS for Inhibitors of human tyrosyl-DNA phosphodiesterase 1 (TDP1): qHTS in cells in presence of CPT; chicken DT40 Tdp1-/-;hTDP1 cells + 20 nM CPT, ATP luminescence, 48 h; Potency, µM (doses to about 46.2 µM), for the others: at the top dose activity change, negative = growth inhibition, most hits filed as inhibitors; 420,000 compounds, 12% hits; further: potency means the concentration at half of the fitted maximal effect; on the % scale 0 is the no-effect control and ±100 the full control effect; nearly all actives have a fitted effect of over 55% in size
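Chicken DT40 Tdp1-/- cells stably complemented with human TDP1 were seeded at 400 cells/well in medium containing 20 nM camptothecin, exposed to pin-transferred compounds, and grown at 37 °C for at least 48 hr. Viability was read as ATP luminescence.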
* marks the source's active call; other numbers are inactive results; u = inconclusive; x = no result shown; [ ] = remark or other dose. Unless noted, the call rests on the fitted dose curve; in most records, active means well fitted curve in the direction sought with a large enough effect; inconclusive means small, poorly fitted or top-dose-only effect, or another doubt; inactive means no such curve, though single readings can be large; an effect the other way counts as inactive or inconclusive.

SMILES	TGFb SMAD3 inh	TDP1 block	IL1B secr inh	TDP1 cell noCPT	HepG2 tox	DT40 TDP1 CPT
O=C(c1cccc(F)c1)N1CCC2(CCCN(Cc3cc(C(F)(F)F)cc(C(F)(F)F)c3)C2)CC1	x	x	x	u	x	-11.4%
Cc1ccc(NC(=O)Cn2c(=O)c(C(F)(F)F)nc3ccccc32)c(C)c1	u	2.6%	x	-15.7%	2.1%	-26.3%
O=C(O)c1c[nH]c2cc(C(F)(F)F)ccc2c1=O	7.1%	1.0%	16.9	u	1.1%	-10.1%
O=C(Nc1nc2cc3c(cc2s1)OCO3)c1ccc(N2C(=O)CCC2=O)cc1	-6.5%	x	-4.9	24.5%	-2.9%	-2.4%
COc1ccc(C2(C)NC(=O)N(CC(=O)c3cc(C)n(C4CC4)c3C)C2=O)cc1 (centres undefined)	-14.2%	7.8%	18.0	u	-15.5%	u
CCn1cnc2cc(NCc3ccc(C)cc3)ccc21	-23.5%	-11.4%	-56.6*	-25.4%	-4.9%	-9.0%
CCOc1ccc(CCNC(=O)Cn2nc(CC)n3c(cc4c(OC)cccc43)c2=O)cc1OCC	-8.4%	-1.0%	x	u	-25.7%	-17.4%
COc1cc(C(=O)Nc2cccc(NC(=O)c3cccs3)c2)cc(OC)c1OC	-9.3%	x	-26.9	20.6µM*	-17.5%	20.6µM*
O=C(Nc1ccc(F)cc1)c1cccn1-c1nnc(N2CCCCC2)s1	0.0%	0.0%	x	u	-8.2%	u
O=C(Nc1ccc(F)c(Cl)c1)c1cc(S(=O)(=O)N2CCCc3ccccc32)ccc1F	u	0.0%	x	14.6µM*	-10.5%	13µM*
CCN(CC)c1cc2c(cc1F)c(=O)c(S(=O)(=O)c1ccc(OC)cc1)cn2CC	3.1%	0.0%	x	14.6µM*	-3.9%	16.4µM*
CCc1ccc(S(=O)(=O)Nc2ccc(-c3ccc(N4CCCC4)nn3)cc2)cc1	-6.0%	-0.6%	x	-15.3%	-1.3%	-21.8%
CN1C/C(=C/c2ccsc2)C(=O)/C(=C/c2ccsc2)C1	u	2.7%	-94.0*	13µM*	-26.0%	10.3µM*
COC(=O)c1c(-c2cccs2)csc1NC(=O)c1ccc(C(C)(C)C)cc1	4.1%	-12.0%	x	14.6µM*	-1.8%	16.4µM*
Cc1ccc2cccc(NC(=O)C(C)(C)Oc3ccc(Br)cc3)c2n1	-7.9%	-1.9%	x	x	-21.0%	x
CCN1CCN(c2ccccc2NC(=O)c2ccc(-n3cccn3)cc2)CC1	12.1%	-0.1%	u	-16.0%	-4.1%	u
CCSC(=O)NC1CCCCC1	-4.9%	x	x	-20.9%	-0.5%	7.3%
Cn1c(=O)c2[nH]c(NN=Cc3ccc(F)cc3)nc2n(C)c1=O	7.4%	x	-19.0	u	-1.7%	-12.2%
Cc1cc(C)cc(OCCn2ccnc2)c1	-8.2%	5.9%	10.7	-1.8%	-13.2%	-8.9%
c1ccc(OCCNc2ccn3nc(-c4ccc(OCCN5CCOCC5)cc4)cc3n2)cc1	u	x	-11.0	16.4µM*	-24.4%	9.2µM*
CC1(C(=O)NS(=O)(=O)c2cccc(OC(F)F)c2)CCN1C(=O)C/C=C/c1ccccc1 (centres undefined)	16.0%	x	19.9	-12.5%	-25.2%	-21.0%
O=C(Nc1nc2ccccc2s1)C1CCN(S(=O)(=O)c2cc([N+](=O)[O-])ccc2Cl)CC1	u	-8.8%	-20.7	14.6µM*	-25.2%	14.6µM*
CNc1nc(NCCOc2ccccc2)c2sccc2n1	u	x	-6.7	20.6µM*	-11.0%	18.4µM*
CCN1C(=NCC2CC2)N[C@@H](c2cccc(C(F)(F)F)c2)C(C(=O)OC)=C1C	u	x	x	10.3µM*	-57.3%	u
Cc1nnc(SCCn2c(N3CCC(Cc4ccccc4)CC3)nc3c2c(=O)[nH]c(=O)n3C)s1	-4.0%	x	27.0	16.4µM*	3.0%	u
SMILES	TGFb SMAD3 inh	TDP1 block	IL1B secr inh	TDP1 cell noCPT	HepG2 tox	DT40 TDP1 CPT
Oc1cc2cc(-c3csc(-c4ccc(F)cc4)n3)ccc2[nH]1	-16.0%	x	x	2.82µM*	-45.8%	1.12µM*
CCOC(=O)C1=CCN(S(=O)(=O)c2ccccc2Br)C1c1cccc(C)c1 (centres undefined)	-17.4%	x	37.3	u	-6.5%	u
CC1CN(S(=O)(=O)c2cccc(C(=O)Nc3ccc(N4CCCCC4)cc3)c2)CC(C)O1 (centres undefined)	1.2%	x	1.7	-12.5%	17.1%	1.2%
CN1CCc2c(sc3c2C(=O)NC(c2ccc(OC(=O)c4ccccc4)cc2)N3)C1 (centres undefined)	3.1%	x	x	u	-3.5%	u
COc1ccc(C(=O)N/C(=C\c2cn(C)c3ccccc23)C(=O)NCCN2CCOCC2)cc1OC	-0.4%	0.9%	-3.5	-6.3%	-3.4%	-6.7%
CCOC(=O)c1c(C)[nH]c(C)c1S(=O)(=O)N1CCC(C(=O)NCc2ccccc2)CC1	-27.6%	2.6%	x	3.6%	5.3%	0.3%
COc1ccccc1CCn1cnc(Cc2ccccc2)c1C(C)C	x	x	-51.8*	7.31µM*	x	7.31µM*
Cc1csc(NC(=O)CCc2c(C)nc3cc(-c4cccc(F)c4)nn3c2C)n1	u	-1.3%	-0.5	20.6µM*	-7.3%	16.4µM*
C/C(=N\Nc1cc(C)nc(-c2ccccc2)n1)c1cccc([N+](=O)[O-])c1	-20.0%	-2.6%	-28.6	u	-17.2%	20.6µM*
O=C(c1cccc(Cl)c1)c1nn(-c2ccccc2)c(=O)cc1C(F)(F)F	-9.4%	6.2%	-102.1*	u	8.7%	16.4µM*
CCCNC(=O)CSc1cn(CC(=O)N2CCCCCC2)c2ccccc12	-5.3%	2.6%	x	-21.5%	-2.7%	-18.5%
O=C(NCC(c1ccco1)N1CCCCC1)c1cc2c(s1)CCCC2 (centres undefined)	-7.0%	1.4%	15.5	16.4µM*	-46.8%	18.4µM*
CC(C)Cn1c(N)c(C(=O)CSc2ccc3c(c2)OCCO3)c(=O)n(C)c1=O	-0.9%	3.9%	-7.9	3.66µM*	-20.0%	4.11µM*
Cc1ccc(NC(=O)CN(C)C2CCCCC2)cc1Br	4.7%	-6.2%	-11.6	18.4µM*	-28.4%	u
